The values below come from PMC11062922 (Nature Chemical Biology, 2023).

Read-outs that look alike come from different tables or passages of the source.

Parameters in all cases: species or system human, MV4-11 + K-562 + COLO205 + SK-N-BE2 + OVCAR-8
One test deals with CDK16. As to conditions: read-out: apparent Kd, n = 1.
The subject of another test is CHEK1. The following applies: read-out: apparent Kd, n = 1.
Another test relates to CSNK1D. The following applies: read-out: apparent Kd, compound concentrations: 100 nM and 1000 nM (sheet 'Samples'), n = 1.
A further test concerns EPHA5. As to conditions: read-out: apparent Kd, n = 1.
In the next test the test system is MARK3. As to conditions: read-out: apparent Kd, n = 1.
The test system of the next test is STK4. As to conditions: read-out: apparent Kd, n = 1.
Another test concerns MAPK10. As to conditions: read-out: apparent Kd, n = 1.
The test system of another test is MAPK9. As to conditions: read-out: apparent Kd, n = 1.
The test system of a further test is AURKA. The following applies: read-out: apparent Kd; compound concentrations:100 nM and 1000 nM (sheet 'Samples'); n = 1.
For a further test, the system named is PRKACA. As to conditions: read-out: apparent Kd, n = 1.
A further test has as its system PRKACB. The following applies: read-out: apparent Kd, n = 1.
For another test, the system named is PRKAG2. As to conditions: read-out: apparent Kd; compound concentrations:100 nM and 1000 nM (sheet 'Samples'); n = 1.
The next test relates to BCR. The following applies: read-out: apparent Kd; compound concentrations:100 nM and 1000 nM (sheet 'Samples'); n = 1.
In a further test the test system is CAMKK2. The following applies: read-out: apparent Kd; compound concentrations:100 nM and 1000 nM (sheet 'Samples'); n = 1.
A further test deals with EPHA4. As to conditions: read-out: apparent Kd; compound concentrations:100 nM and 1000 nM (sheet 'Samples'); n = 1.
The next test relates to EPHB2. As to conditions: read-out: apparent Kd; compound concentrations:100 nM and 1000 nM (sheet 'Samples'); n = 1.
Another test concerns EPHB4. The following applies: read-out: apparent Kd; compound concentrations:100 nM and 1000 nM (sheet 'Samples'); n = 1.
In a further test the test system is TNK1. As to conditions: read-out: apparent Kd; compound concentrations:100 nM and 1000 nM (sheet 'Samples'); n = 1.
A further test concerns TNK2. The following applies: read-out: apparent Kd; compound concentrations:100 nM and 1000 nM (sheet 'Samples'); n = 1.
The mark [1] stands for this setting: compound concentrations:100 nM and 1000 nM (sheet 'Samples').

`O=C(O)C(F)(F)F.O=C(O)C(F)(F)F.O=c1[nH]ccc2nc(N[C@@H]3CCCNC3)nc(Nc3ccc(S(=O)(=O)N4CCOCC4)cc3)c12.O=c1[nH]ccc2nc(N[C@@H]3CCCNC3)nc(Nc3ccc(S(=O)(=O)N4CCOCC4)cc3)c12` [GSK2177277A]: the potency estimated from few doses with CDK16 (compound concentrations: 100 nM and 1000 nM (sheet 'Samples'), CATDS: 2.61766261640392E-2) was 0.032 µM; in the test on CHEK1 (compound concentrations: 100 nM and 1000 nM (sheet 'Samples'), CATDS: 1.19973934343878E-2), 0.166 µM; with CSNK1D (CATDS: 1.4345830153399601E-2), 0.107 µM; in the test on EPHA5 (compound concentrations: 100 nM and 1000 nM (sheet 'Samples'), CATDS: 6.3188743096270596E-3) it was 1.69 µM; with MARK3 (compound concentrations: 100 nM and 1000 nM (sheet 'Samples'), CATDS: 1.6672626063874801E-2), 0.0764 µM; with STK4 (compound concentrations: 100 nM and 1000 nM (sheet 'Samples'), CATDS: 4.9368785940317003E-2), 0.0117 µM.
Take `COc1cc[nH]c1/C=C1\C(=O)Nc2ccc(F)c(C#CC3(O)CCNCC3)c21.Cl` [RO0282986-001]: the potency estimated from few doses with CDK16 (compound concentrations: 100 nM and 1000 nM (sheet 'Samples'), CATDS: 3.6317667749827198E-2) was 0.0714 µM; with MAPK10 (compound concentrations: 100 nM and 1000 nM (sheet 'Samples'), CATDS: 9.5486825617733494E-3), 1.6 µM; in the test with MAPK9 (compound concentrations: 100 nM and 1000 nM (sheet 'Samples'), CATDS: 1.5639148944551099E-2) it was 0.359 µM; in the test on MARK3 (compound concentrations: 100 nM and 1000 nM (sheet 'Samples'), CATDS: 1.4968914388982501E-2), 0.398 µM; with STK4 (compound concentrations: 100 nM and 1000 nM (sheet 'Samples'), CATDS: 1.59534503193824E-2), 0.343 µM.
On to `Cc1cc(-c2ccnc(Nc3cccc(C#N)c3)n2)cc(C)c1O` [GSK1440913A], for which, in the test on MAPK10 (compound concentrations: 100 nM and 1000 nM (sheet 'Samples'), CATDS: 8.7033733779345604E-2), the potency estimated from few doses is 0.99 µM.
Regarding `CC(C)Oc1ccc2c(-c3ccnc(Nc4ccc(N5CCN(C)CC5)cc4)n3)cnn2n1` [GW696155X], the potency estimated from few doses is 0.602 µM with AURKA, 1.91 µM in the test with CDK16 (setting [1]), 1.25 µM in the test with MAPK10 (setting [1]) and 1.01 µM with MAPK9 (setting [1]).
As for `Cl.Cl.NC(CNC(=O)c1cc(Br)c(-c2ccnc3[nH]ccc23)s1)c1ccccc1.NC(CNC(=O)c1cc(Br)c(-c2ccnc3[nH]ccc23)s1)c1ccccc1` (centres unmarked) [GSK1322949A], the potency estimated from few doses with PRKACA (compound concentrations: 100 nM and 1000 nM (sheet 'Samples'), CATDS: 2.91010350116075E-2) is 1.3 µM.
`CCn1c(-c2nonc2N)nc2c(C#CC(C)(C)O)nc(O[C@@H](CN)c3ccccc3)cc21.O=C(O)C(F)(F)F` [GSK1007102B]: the potency estimated from few doses is 0.163 µM with MARK3 (setting [1]), 0.0375 µM in the test with PRKACA (setting [1]), 0.0411 µM with PRKACB (setting [1]) and 0.121 µM with PRKAG2.
With `O=C(O)C(F)(F)F.O=c1[nH]ccc2nc(N[C@@H]3CCNC3)nc(Nc3cc(Cl)cc(Cl)c3)c12` [GSK2188764A], the potency estimated from few doses in the test with CHEK1 (setting [1]) was 0.711 µM; with MARK3 (setting [1]) it was 0.153 µM; in the test on PRKAG2, 0.632 µM; with STK4 (setting [1]) it was 0.913 µM.
As for `Cc1cccc(Nc2nc(N[C@H]3CCNC3)ncc2C(N)=O)c1.Cl` [GSK2197149A], the potency estimated from few doses with STK4 (setting [1]) is 1.49 µM.
Turning to `NCC(NC(=O)c1cc(-c2cn[nH]c2)c(-c2ccnc3[nH]ccc23)s1)c1ccccc1.NCC(NC(=O)c1cc(-c2cn[nH]c2)c(-c2ccnc3[nH]ccc23)s1)c1ccccc1.O=C(O)C(F)(F)F.O=C(O)C(F)(F)F` (centres unmarked) [GSK1325775A], the potency estimated from few doses with CSNK1D (CATDS: 2.89439417277669E-2) is 2.45 µM; with PRKACA (compound concentrations: 100 nM and 1000 nM (sheet 'Samples'), CATDS: 4.90722253933666E-2), 0.503 µM; with PRKACB (compound concentrations: 100 nM and 1000 nM (sheet 'Samples'), CATDS: 4.09510310832654E-2), 0.782 µM.
For the molecule `CN(C)CCNC(=O)Nc1ccc(N(C)c2ccnc(Nc3ccc(CS(C)(=O)=O)cc3)n2)cc1.Cl` [GW830900A], in the test on AURKA, the potency estimated from few doses is 0.893 µM.
Regarding `CNCC#Cc1c(F)ccc2c1/C(=C/c1[nH]ccc1OC)C(=O)N2.Cl` [RO0281601-001], the potency estimated from few doses in the test with CDK16 (compound concentrations: 100 nM and 1000 nM (sheet 'Samples'), CATDS: 5.4243920353091599E-2) was 0.173 µM; with MAPK9 (compound concentrations: 100 nM and 1000 nM (sheet 'Samples'), CATDS: 2.4377657095079101E-2), 1.31 µM; in the test with MARK3 (compound concentrations: 100 nM and 1000 nM (sheet 'Samples'), CATDS: 2.1082964771659999E-2), 2.28 µM.
Turning to `CS(=O)(=O)CCn1c(=O)c(Oc2ccc(F)cc2F)cc2cnc(NC3CCOCC3)nc21` [RO5027956-000], the potency estimated from few doses was 0.693 µM in the test on BCR; 1.27 µM with CAMKK2; 1.5 µM in the test on CHEK1 (setting [1]); 0.896 µM in the test with EPHA4; 0.751 µM with EPHA5 (setting [1]); 0.72 µM with EPHB2. The potency estimated from few doses in the test on EPHB4 is 0.519 µM; with MAPK10 (setting [1]), 0.127 µM; with MAPK9 (setting [1]), 0.494 µM; in the test with PRKACA (setting [1]) it was 2.09 µM; in the test on PRKACB (setting [1]) it was 0.977 µM; in the test on PRKAG2 it was 0.497 µM. The potency estimated from few doses in the test on TNK1 was 0.487 µM; with TNK2 it was 0.521 µM.
